This passage reports binding signal results from paper PMC7862700, “An all-to-all approach to the identification of sequence-specific readers for epigenetic DNA modifications on cytosine”.

Common to all, as to test: DAPPL (digital affinity profiling via proximity ligation, sequencing); 10 mM Tris-HCl pH 7.5, 50 mM NaCl, 1 mM DTT, 4% glycerol, room temperature, 30 min; GST-TFs on glutathione beads, 16-mer random dsDNA library, 0.1% formaldehyde crosslink after washing; high values mean tight binding
For one assay, the target named is T1, FEV (Homo sapiens, UniProt Q99581 1-238).
T1 sequence: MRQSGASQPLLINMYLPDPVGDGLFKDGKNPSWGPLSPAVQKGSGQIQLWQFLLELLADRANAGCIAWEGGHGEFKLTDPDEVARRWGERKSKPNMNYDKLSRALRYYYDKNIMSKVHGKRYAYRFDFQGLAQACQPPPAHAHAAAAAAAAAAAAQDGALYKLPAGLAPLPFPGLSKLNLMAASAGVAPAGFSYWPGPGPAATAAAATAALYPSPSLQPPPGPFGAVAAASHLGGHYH
To be noted: protein: recombinant; tags: N-terminal GST; dsDNA, one strand shown. The method in brief:
(§1)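 Human transcription factors carrying a GST fusion were produced in yeast, bound to glutathione beads, tagged with DNA barcodes and pooled together with a tag-only sample. Each pool was held with 200 nmole of a random double-stranded 16-mer DNA library in Tris/NaCl/DTT/glycerol buffer for 30 min at room temperature, then washed, crosslinked in 0.1% formaldehyde, proximity-ligated with BsaI/T4 ligase (1 h, 37 °C), PCR-amplified and sequenced on an Illumina NextSeq500. Binding signal is the read frequency of each hexamer for a given factor divided by its frequency in the tag-only sample.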

For the next assay, the target named is ETV5 (Homo sapiens, UniProt P41161 1-510). To be noted: protein: recombinant; tags: N-terminal GST; dsDNA, one strand shown. The method in brief: as §1
ETV5, sequence (P41161 whole entry): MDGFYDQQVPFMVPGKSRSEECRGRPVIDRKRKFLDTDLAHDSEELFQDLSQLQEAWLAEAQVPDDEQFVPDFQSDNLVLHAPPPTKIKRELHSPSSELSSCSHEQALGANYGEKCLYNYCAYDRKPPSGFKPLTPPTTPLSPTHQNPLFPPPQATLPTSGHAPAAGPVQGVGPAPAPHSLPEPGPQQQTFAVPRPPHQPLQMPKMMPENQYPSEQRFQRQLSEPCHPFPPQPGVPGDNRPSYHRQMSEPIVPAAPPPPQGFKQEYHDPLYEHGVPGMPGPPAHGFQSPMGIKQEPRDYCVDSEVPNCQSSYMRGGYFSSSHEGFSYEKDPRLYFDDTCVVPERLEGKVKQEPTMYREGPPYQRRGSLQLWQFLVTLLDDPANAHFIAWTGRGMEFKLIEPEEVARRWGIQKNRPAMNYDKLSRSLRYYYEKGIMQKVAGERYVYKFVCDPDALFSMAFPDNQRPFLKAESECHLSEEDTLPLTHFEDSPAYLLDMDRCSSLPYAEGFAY
A further assay has as its target HSF1 (Homo sapiens, UniProt Q00613 1-529). To be noted: protein: recombinant; tags: N-terminal GST; chain copies: 3; dsDNA, one strand shown. A digest of the protocol:
as §1

The target of the next assay is T2, SPIC (Homo sapiens, UniProt Q8N5J4 1-248).
T2 sequence: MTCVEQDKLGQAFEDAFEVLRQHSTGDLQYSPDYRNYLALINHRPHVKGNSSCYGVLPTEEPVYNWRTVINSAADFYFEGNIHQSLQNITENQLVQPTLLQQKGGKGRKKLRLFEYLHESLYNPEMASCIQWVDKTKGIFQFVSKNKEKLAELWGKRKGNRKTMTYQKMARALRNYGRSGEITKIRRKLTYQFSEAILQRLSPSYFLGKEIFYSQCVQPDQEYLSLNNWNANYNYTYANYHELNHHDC
To be noted: protein: recombinant; tags: N-terminal GST; dsDNA, one strand shown. The method in brief:
as §1

A further assay addresses ELF4 (Homo sapiens, UniProt Q99607 1-663). As to conditions: protein: recombinant; tags: N-terminal GST; dsDNA, one strand shown. A digest of the protocol: as §1
Another assay concerns the target T3, ELK4 (Homo sapiens, UniProt P28324-2 1-405).
T3 sequence: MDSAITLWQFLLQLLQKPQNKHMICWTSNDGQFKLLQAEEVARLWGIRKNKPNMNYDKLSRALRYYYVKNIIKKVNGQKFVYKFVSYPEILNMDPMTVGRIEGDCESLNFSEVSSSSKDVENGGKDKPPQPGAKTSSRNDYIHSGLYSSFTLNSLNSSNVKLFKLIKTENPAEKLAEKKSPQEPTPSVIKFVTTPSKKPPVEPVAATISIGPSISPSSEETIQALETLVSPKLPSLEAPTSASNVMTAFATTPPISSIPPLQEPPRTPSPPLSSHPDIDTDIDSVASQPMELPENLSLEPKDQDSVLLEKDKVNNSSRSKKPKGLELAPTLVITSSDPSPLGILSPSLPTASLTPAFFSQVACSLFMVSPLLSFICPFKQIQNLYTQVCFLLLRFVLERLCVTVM
As to conditions: protein: recombinant; tags: N-terminal GST; dsDNA, one strand shown. A digest of the protocol:
as §1

The next assay concerns the target T4, ETV2 (Homo sapiens, UniProt O00321 1-342).
T4 sequence: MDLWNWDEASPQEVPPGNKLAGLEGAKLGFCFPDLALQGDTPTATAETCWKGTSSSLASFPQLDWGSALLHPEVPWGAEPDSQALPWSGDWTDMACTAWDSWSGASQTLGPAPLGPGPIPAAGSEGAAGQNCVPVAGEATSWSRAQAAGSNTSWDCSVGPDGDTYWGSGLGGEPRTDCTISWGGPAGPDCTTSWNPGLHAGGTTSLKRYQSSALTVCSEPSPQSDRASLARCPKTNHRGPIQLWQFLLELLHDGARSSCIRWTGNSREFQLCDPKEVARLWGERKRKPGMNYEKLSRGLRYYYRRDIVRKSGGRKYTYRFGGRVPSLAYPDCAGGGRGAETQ
As to conditions: protein: recombinant; tags: N-terminal GST; dsDNA, one strand shown. A digest of the protocol: as §1

The target in a further assay is T5, ELF3 (Homo sapiens, UniProt P78545 1-371).
T5 sequence: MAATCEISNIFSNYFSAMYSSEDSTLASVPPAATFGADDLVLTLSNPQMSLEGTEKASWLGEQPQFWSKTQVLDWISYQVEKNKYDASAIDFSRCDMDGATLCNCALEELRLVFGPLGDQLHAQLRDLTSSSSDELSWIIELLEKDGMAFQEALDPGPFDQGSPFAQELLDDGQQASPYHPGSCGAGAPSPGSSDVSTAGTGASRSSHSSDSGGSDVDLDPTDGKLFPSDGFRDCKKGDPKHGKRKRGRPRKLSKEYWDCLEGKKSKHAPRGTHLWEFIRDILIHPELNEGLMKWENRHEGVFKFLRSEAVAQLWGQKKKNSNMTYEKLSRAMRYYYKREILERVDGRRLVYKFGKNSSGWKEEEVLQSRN
As to conditions: protein: recombinant; tags: N-terminal GST; dsDNA, one strand shown. The method in brief: as §1

A further assay deals with CRX (Homo sapiens, UniProt O43186 1-299). As to conditions: protein: recombinant; tags: N-terminal GST; dsDNA, one strand shown. A digest of the protocol: as §1
CRX, sequence (O43186 whole entry): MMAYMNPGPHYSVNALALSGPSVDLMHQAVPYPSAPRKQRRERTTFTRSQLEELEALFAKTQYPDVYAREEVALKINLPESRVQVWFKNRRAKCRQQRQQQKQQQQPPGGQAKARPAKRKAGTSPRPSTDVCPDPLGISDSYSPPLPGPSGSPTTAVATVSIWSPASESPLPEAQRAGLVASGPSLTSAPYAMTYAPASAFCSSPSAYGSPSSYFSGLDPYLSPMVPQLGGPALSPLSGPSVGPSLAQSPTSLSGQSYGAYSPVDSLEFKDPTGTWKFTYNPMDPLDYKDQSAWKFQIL
In a further assay the target is ETV1 (Homo sapiens, UniProt P50549 1-477). To be noted: protein: recombinant; tags: N-terminal GST; dsDNA, one strand shown. The method in brief:
as §1

Another assay has as its target T6, ERF (Homo sapiens, UniProt P50548 1-548).
T6 sequence: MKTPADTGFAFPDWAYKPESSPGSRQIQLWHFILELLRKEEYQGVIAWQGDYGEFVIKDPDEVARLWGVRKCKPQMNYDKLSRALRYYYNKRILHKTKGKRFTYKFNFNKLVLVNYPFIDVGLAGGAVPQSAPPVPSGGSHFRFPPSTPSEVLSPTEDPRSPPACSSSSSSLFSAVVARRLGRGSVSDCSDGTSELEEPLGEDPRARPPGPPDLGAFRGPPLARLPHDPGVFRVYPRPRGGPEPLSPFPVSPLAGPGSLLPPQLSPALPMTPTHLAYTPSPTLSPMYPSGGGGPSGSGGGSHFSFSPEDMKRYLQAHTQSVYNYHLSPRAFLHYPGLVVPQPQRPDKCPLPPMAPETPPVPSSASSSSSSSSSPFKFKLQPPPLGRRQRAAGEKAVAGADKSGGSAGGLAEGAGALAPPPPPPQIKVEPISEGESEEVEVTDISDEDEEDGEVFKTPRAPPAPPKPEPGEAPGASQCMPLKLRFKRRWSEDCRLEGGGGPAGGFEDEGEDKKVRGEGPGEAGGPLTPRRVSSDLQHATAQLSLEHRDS
To be noted: protein: recombinant; tags: N-terminal GST; dsDNA, one strand shown. A digest of the protocol: as §1

In another assay the target is T7, ETV3L (Homo sapiens, UniProt Q6ZN32 1-361).
T7 sequence: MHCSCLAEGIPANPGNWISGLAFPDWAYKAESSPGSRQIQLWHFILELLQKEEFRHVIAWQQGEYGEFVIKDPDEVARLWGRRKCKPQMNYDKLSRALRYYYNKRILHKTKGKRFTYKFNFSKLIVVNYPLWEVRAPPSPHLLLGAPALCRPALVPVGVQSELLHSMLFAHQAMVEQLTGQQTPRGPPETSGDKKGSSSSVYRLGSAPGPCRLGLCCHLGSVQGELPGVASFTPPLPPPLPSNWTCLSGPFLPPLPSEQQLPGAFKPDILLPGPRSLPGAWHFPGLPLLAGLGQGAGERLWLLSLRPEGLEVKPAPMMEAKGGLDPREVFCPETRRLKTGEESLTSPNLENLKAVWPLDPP
As to conditions: protein: recombinant; tags: N-terminal GST; dsDNA, one strand shown. A digest of the protocol: as §1

In another assay the target is T8, ETS2 (Homo sapiens, UniProt P15036 1-469).
T8 sequence: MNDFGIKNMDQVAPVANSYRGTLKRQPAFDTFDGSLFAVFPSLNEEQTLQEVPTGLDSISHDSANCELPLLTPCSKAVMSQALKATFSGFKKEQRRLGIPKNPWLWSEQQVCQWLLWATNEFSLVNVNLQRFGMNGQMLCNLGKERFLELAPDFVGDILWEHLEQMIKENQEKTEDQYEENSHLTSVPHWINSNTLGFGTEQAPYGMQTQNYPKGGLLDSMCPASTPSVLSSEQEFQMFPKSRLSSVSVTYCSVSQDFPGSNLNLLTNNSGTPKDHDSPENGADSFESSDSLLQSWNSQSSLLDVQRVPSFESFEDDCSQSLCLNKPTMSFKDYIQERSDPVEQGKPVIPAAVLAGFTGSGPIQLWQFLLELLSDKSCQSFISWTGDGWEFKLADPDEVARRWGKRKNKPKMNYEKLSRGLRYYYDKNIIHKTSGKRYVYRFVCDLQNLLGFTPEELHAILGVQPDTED
To be noted: protein: recombinant; tags: N-terminal GST; dsDNA, one strand shown. A digest of the protocol:
as §1

A further assay concerns the target T9, SPDEF (Homo sapiens, UniProt O95238 1-335).
T9 sequence: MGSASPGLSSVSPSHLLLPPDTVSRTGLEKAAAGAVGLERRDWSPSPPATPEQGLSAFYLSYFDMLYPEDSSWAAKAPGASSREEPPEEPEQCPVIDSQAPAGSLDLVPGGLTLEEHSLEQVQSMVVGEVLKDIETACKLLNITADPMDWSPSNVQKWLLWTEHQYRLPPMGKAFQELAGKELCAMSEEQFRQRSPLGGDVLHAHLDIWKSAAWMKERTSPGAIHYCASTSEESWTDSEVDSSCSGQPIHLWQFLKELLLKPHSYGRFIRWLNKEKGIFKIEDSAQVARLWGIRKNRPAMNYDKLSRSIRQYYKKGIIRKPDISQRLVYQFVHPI
To be noted: protein: recombinant; tags: N-terminal GST; dsDNA, one strand shown. The method in brief:
as §1

For the next assay, the target named is T10, ETV7 (Homo sapiens, UniProt Q9Y603 1-341).
T10 sequence: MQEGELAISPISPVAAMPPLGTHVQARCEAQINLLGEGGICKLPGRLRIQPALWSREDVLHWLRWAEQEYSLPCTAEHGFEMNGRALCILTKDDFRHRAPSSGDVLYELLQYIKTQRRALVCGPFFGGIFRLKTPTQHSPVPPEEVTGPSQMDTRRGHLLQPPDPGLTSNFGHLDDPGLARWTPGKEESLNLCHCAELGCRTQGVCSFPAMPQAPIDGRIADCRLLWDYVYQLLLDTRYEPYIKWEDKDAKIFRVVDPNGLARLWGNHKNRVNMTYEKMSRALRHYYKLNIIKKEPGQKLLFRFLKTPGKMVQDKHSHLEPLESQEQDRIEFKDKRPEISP
To be noted: protein: recombinant; tags: N-terminal GST; dsDNA, one strand shown. A digest of the protocol:
as §1

In the next assay the target is T11, ELF5 (Homo sapiens, UniProt Q9UKW6-2 1-255).
T11 sequence: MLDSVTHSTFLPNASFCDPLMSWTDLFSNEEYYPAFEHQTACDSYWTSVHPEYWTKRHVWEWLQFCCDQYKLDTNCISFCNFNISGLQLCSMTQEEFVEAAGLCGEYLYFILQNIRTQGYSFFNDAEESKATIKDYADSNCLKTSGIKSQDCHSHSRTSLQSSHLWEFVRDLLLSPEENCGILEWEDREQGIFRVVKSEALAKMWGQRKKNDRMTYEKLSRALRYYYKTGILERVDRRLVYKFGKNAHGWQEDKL
To be noted: protein: recombinant; tags: N-terminal GST; dsDNA, one strand shown. The method in brief: as §1

In the next assay the target is T12, ETV3 (Homo sapiens, UniProt P41162-2 1-143).
T12 sequence: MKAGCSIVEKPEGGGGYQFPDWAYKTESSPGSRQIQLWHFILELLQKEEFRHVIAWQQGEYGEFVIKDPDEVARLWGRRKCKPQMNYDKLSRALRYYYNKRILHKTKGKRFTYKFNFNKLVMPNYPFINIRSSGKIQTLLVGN
As to conditions: protein: recombinant; tags: N-terminal GST; dsDNA, one strand shown. A digest of the protocol: as §1

The next assay deals with ETV6 (Homo sapiens, UniProt P41212 1-452). To be noted: protein: recombinant; tags: N-terminal GST; dsDNA, one strand shown. A digest of the protocol:
as §1

HSF1, sequence (Q00613 whole entry): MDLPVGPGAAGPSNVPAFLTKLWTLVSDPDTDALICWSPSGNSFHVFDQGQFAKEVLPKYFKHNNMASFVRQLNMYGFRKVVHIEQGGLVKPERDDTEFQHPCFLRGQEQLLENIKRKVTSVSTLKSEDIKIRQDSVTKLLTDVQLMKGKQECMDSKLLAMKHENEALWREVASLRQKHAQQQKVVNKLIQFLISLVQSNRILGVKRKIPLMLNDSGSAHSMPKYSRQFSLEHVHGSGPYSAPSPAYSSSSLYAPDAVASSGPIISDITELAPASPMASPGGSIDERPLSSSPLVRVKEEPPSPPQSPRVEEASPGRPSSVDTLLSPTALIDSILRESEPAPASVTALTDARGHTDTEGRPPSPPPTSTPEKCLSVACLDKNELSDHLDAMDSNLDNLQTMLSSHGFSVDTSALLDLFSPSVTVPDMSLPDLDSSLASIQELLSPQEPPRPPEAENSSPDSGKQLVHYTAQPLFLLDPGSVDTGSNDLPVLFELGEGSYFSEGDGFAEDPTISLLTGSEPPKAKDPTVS
ETV6, sequence (P41212 whole entry): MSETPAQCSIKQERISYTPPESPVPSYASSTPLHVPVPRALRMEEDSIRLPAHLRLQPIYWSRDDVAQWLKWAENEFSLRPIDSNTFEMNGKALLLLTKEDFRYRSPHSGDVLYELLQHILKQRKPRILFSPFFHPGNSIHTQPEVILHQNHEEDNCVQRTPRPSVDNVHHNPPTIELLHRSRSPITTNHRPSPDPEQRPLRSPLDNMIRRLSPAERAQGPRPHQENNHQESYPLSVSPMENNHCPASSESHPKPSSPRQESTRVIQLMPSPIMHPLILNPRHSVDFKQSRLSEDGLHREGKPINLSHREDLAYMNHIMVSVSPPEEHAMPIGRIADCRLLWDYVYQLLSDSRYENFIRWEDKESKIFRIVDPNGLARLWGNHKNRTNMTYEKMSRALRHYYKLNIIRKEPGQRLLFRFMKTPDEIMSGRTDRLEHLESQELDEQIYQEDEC
ELF4, sequence (Q99607 whole entry): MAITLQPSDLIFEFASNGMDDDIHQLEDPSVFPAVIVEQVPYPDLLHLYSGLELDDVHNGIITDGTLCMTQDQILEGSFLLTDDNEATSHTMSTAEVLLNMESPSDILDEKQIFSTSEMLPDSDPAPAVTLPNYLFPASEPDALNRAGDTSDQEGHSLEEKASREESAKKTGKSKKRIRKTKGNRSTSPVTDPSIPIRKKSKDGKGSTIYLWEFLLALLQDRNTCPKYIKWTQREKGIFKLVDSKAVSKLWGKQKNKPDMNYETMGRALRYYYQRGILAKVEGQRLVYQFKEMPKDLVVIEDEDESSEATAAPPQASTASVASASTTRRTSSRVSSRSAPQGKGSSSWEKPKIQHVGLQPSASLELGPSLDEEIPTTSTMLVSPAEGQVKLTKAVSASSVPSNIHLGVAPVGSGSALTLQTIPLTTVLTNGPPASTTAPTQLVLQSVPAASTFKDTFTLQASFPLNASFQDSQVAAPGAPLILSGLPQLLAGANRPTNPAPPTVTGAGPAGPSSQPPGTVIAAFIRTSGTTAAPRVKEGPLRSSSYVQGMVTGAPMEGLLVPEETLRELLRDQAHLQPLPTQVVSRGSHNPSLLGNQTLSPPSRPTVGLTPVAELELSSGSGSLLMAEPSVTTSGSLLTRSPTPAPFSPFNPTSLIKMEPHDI
ETV1, sequence (P50549 whole entry): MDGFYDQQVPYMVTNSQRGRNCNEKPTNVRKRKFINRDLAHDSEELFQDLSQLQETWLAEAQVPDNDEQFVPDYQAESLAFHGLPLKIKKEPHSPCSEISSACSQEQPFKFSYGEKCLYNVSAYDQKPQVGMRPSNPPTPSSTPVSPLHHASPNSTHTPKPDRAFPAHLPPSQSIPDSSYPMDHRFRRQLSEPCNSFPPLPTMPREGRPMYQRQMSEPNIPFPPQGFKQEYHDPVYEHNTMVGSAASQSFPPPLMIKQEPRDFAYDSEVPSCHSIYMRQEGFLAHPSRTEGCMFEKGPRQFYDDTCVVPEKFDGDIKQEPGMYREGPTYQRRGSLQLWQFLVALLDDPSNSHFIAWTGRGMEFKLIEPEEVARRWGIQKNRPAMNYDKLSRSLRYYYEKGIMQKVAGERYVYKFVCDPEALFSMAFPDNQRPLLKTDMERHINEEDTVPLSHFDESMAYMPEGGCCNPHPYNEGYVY

In the case of CTTATG, the binding signal was 1.35 fold enrichment (6-mer frequency, TF over GST control) with FEV; 1.5 fold enrichment (6-mer frequency, TF over GST control) in the assay with ETV5; 1.64 fold enrichment (6-mer frequency, TF over GST control) in the assay with HSF1; 1.33 fold enrichment (6-mer frequency, TF over GST control) in the assay with SPIC; 1.49 fold enrichment (6-mer frequency, TF over GST control) with ELF4; 1.55 fold enrichment (6-mer frequency, TF over GST control) in the assay with ELK4. For the same sequence, the binding signal in the assay with ETV2 is 1.37 fold enrichment (6-mer frequency, TF over GST control); with ELF3 it was 1.45 fold enrichment (6-mer frequency, TF over GST control); with CRX it was 2.2 fold enrichment (6-mer frequency, TF over GST control); in the assay with ETV1 it was 1.58 fold enrichment (6-mer frequency, TF over GST control); with ERF, 1.52 fold enrichment (6-mer frequency, TF over GST control); in the assay with ETV3L, 1.35 fold enrichment (6-mer frequency, TF over GST control). The binding signal with ETS2 was 1.43 fold enrichment (6-mer frequency, TF over GST control); in the assay with SPDEF it was 1.53 fold enrichment (6-mer frequency, TF over GST control); with ETV7 it was 1.47 fold enrichment (6-mer frequency, TF over GST control); with ELF5, 1.42 fold enrichment (6-mer frequency, TF over GST control); with ETV3, 1.64 fold enrichment (6-mer frequency, TF over GST control); in the assay with ETV6, 1.4 fold enrichment (6-mer frequency, TF over GST control).
